Results filed as inconclusive are left out. A call without a number means that no potency is given here. The source made the active and inactive calls. Unless noted, the call rests on the fitted dose curve; in most records, active means well fitted curve in the direction sought with a large enough effect; inconclusive means small, poorly fitted or top-dose-only effect, or another doubt; inactive means no such curve, though single readings can be large; an effect the other way counts as inactive or inconclusive.
Columns and labels:
[1] = target: alpha-glucosidase (Oryza sativa, rice) (UniProt Q653V4); test: Counterscreen for Glucocerebrosidase Inhibitors: qHTS Assay for Rice alpha-Glucosidase at pH 5.0 (AID 997)
Procedure, shortened: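 Rice alpha-glucosidase (4 nM final) with 400 uM 4-methylumbelliferyl-alpha-D-glucopyranoside in citrate buffer pH 5.0, 20 min at room temperature, stopped at pH 10; fluorescence 365/440 nm, compounds 0.7 nM–77 uM, AC50 from Hill fits.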

[2] = Validation of Assay for Modulators of Lamin A Splicing (AID 1459; active means well fitted curve in the direction sought with a large enough effect in the signal ratio; the % refers to the signal ratio;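 further: cells exposed to compound for two days before reading; ratio rise marks activators and ratio drop marks inhibitors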)
Procedure, shortened: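 Readout: ratio of GFP (500-530 nm) to RFP (575-640 nm) total object intensity by 488 nm laser-scanning cytometry after 48 hrs. Cells were HeLa S3 clones carrying lamin A-EGFP minigene plus DsRed2 viability reporter; vehicle 0.5% DMSO final.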

[3] = target: Alpha-galactosidase A (Homo sapiens) (UniProt P06280); test: Counterscreen for Glucocerebrosidase Inhibitors: qHTS Assay for Human alpha-Galactosidase at pH 4.5 (AID 992)
Procedure, shortened: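 Concentration-response curves (0.7 nM to 77 uM final) were modeled with the Hill equation to give AC50. Reactions: 2 nM enzyme, 80 uM fluorogenic alpha-galactoside, pH 4.5 citric acid buffer, 20 min, room temperature.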

[4] = Cell Viability - LYMP2-006 (AID 978); further: nearly all actives have a fitted effect of over 60% in size; further: potency means the concentration at half of the fitted maximal effect
Procedure, shortened: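 qHTS, 1536-well; 2500 cells/well, 5 hr 37 C; cpd 24 hr 37 C; CellTiter-Glo 30 min RT; luminescence. Tetraoctylammonium bromide pos. ctrl. AC50 via Hill eqn.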

[5] = Cell Viability - LYMP2-010 (AID 981); further: nearly all actives have a fitted effect of over 55% in size; further: potency means the concentration at half of the fitted maximal effect
Procedure, shortened: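 Human lymphoblastoid LYMP2-010 cells (2500/well) were preincubated 5 hr at 37 C, then exposed to compounds for 24 hr at 37 C in complete medium. Intracellular ATP was measured by CellTiter-Glo luminescence after 30 min at room temperature; AC50 from Hill-fitted concentration-response.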

[6] = Cell Viability - LYMP2-012 (AID 982);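 further: cellular ATP by luciferase luminescence where a drop means cytotoxicity; cells exposed to compound for one day before reading; nearly all actives have a fitted effect of over 55% in size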; further: potency means the concentration at half of the fitted maximal effect
[7] = Cell Viability - LYMP2-020 (AID 986); further: nearly all actives have a fitted effect of over 55% in size; further: potency means the concentration at half of the fitted maximal effect
Procedure, shortened: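 Human lymphoblastoid cells, 2500/well, were pre-incubated 5 hr at 37 C, then exposed to compounds for 24 hr at 37 C in complete medium. Intracellular ATP was read by CellTiter-Glo luminescence, and AC50 was derived by Hill fitting of concentration-response data.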

[8] = Cell Viability - LYMP2-022 (AID 987); further: nearly all actives have a fitted effect of over 55% in size; further: potency means the concentration at half of the fitted maximal effect
Procedure, shortened: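 Human lymphoblastoid cells, 2500/well, preincubated 5 hr at 37 C, then exposed to compounds over a concentration range for 24 hr at 37 C in complete medium. Viability read as intracellular ATP by CellTiter-Glo luminescence after 30 min at room temperature; AC50 from Hill fits.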

[9] = Cell Viability - LYMP2-024 (AID 988); further: nearly all actives have a fitted effect of over 60% in size; further: potency means the concentration at half of the fitted maximal effect
Procedure, shortened: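 Human lymphoblastoid cells (2500/well) in complete medium were preincubated 5 hr at 37 C, then exposed to compounds for 24 hr at 37 C. Intracellular ATP was read by CellTiter-Glo luminescence; AC50 from Hill-equation fits of concentration-response data.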

[10] = Cell Viability - LYMP1-002 - Assay at 40 hr (AID 994); further: nearly all actives have a fitted effect of over 60% in size; further: potency means the concentration at half of the fitted maximal effect
Procedure, shortened: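 Human lymphoblastoid cells, 2500/well in complete medium, were preincubated 5 hr at 37 C, then exposed to compounds for 40 hr at 37 C. Intracellular ATP was read by CellTiter-Glo luminescence after 30 min at room temperature; AC50 from Hill-equation fits.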

[11] = Cell Viability - LYMP2-021 (AID 974)
Procedure, shortened: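 Human lymphoblastoid cells (2500/well) were preincubated 5 hr at 37 C, then exposed to compounds for 24 hr at 37 C in complete medium. Intracellular ATP was read by CellTiter-Glo luminescence; AC50 came from Hill-equation fits of concentration-response data.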

[12] = Cell Viability - LYMP2-023 (AID 975)
Procedure, shortened: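 Human lymphoblastoid cells (2500/well) were preincubated 5 hr at 37 C, then exposed to compounds for 24 hr at 37 C in complete medium. Cellular ATP was read by CellTiter-Glo luminescence, and AC50 came from Hill-equation fits.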

[13] = Cell Viability - LYMP2-025 (AID 976); further: series mostly up to about 92 µM
Procedure, shortened: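 Human lymphoblastoid LYMP2-025 cells (2500/well) were pre-incubated 5 hr at 37 C, then treated with compounds for 24 hr at 37 C in complete medium. Viability was read as intracellular ATP by CellTiter-Glo luminescence; AC50 from Hill fits.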

[14] = Cell Viability - LYMP2-002 (AID 977); further: series mostly up to about 92 µM
Procedure, shortened: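 Luminescent ATP readout (CellTiter-Glo, 30 min room temperature) after 24 h compound exposure at 37 C of a human lymphoblastoid line, 2500 cells/well. AC50 values derived by standard Hill fitting of qHTS concentration-response data.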

[15] = Cell Viability - LYMP2-007 (AID 979);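 further: cells exposed to compound for 24 h before reading; nearly all actives have a fitted effect of over 60% in size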
Procedure, shortened: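 Human lymphoblastoid cells (2500/well) were plated in complete medium, incubated 5 hr at 37 C, then exposed to compounds for 24 hr at 37 C. Intracellular ATP was read by CellTiter-Glo luminescence after 30 min at room temperature; AC50 from Hill fits.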

[16] = Cell Viability - LYMP2-008 (AID 980); further: nearly all actives have a fitted effect of over 60% in size
Procedure, shortened: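 Human lymphoblastoid cells (2500/well) were plated, held 5 hr at 37 C, then exposed to compounds for 24 hr at 37 C in complete medium. Intracellular ATP was read by CellTiter-Glo luminescence; AC50 from Hill-fitted concentration-response.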

[17] = Cell Viability - LYMP2-014 (AID 983); further: series mostly up to about 92 µM; nearly all actives have a fitted effect of over 50% in size
Procedure, shortened: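 Human lymphoblastoid cells (2500/well) were pre-incubated 5 hr at 37 C, then exposed to compounds in complete medium for 24 hr at 37 C. Intracellular ATP was read by CellTiter-Glo luminescence after 30 min at room temperature; AC50 from Hill fits.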

[18] = Cell Viability - LYMP2-016 (AID 984); further: nearly all actives have a fitted effect of over 55% in size
Procedure, shortened: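 qHTS, 1536-well: 2500 LYMP2-016 cells/well, 5 hr 37 C, compound added, 24 hr 37 C, CellTiter-Glo 30 min RT, luminescence. Tetraoctylammonium bromide positive control. AC50 via Hill fit.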

[19] = Cell Viability - LYMP2-026 (AID 989); further: nearly all actives have a fitted effect of over 50% in size
Procedure, shortened: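 Human lymphoblastoid cells (2500/well) in complete medium were preincubated 5 hr at 37 C, then exposed to compounds for 24 hr at 37 C. Cellular ATP was read by CellTiter-Glo luminescence; AC50 from Hill-equation fits of concentration-response data.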

[20] = Cell Viability - LYMP1-002 - Assay at 24 hr (AID 993)
Procedure, shortened: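 Human lymphoblastoid LYMP1-002 cells, 2500/well in complete medium, were treated with compounds for 24 h at 37 C; intracellular ATP was read by CellTiter-Glo luminescence. AC50 values came from Hill-equation fits of qHTS concentration-response data.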

Chain of Alpha-galactosidase A (Homo sapiens) (P06280 whole entry, looked up): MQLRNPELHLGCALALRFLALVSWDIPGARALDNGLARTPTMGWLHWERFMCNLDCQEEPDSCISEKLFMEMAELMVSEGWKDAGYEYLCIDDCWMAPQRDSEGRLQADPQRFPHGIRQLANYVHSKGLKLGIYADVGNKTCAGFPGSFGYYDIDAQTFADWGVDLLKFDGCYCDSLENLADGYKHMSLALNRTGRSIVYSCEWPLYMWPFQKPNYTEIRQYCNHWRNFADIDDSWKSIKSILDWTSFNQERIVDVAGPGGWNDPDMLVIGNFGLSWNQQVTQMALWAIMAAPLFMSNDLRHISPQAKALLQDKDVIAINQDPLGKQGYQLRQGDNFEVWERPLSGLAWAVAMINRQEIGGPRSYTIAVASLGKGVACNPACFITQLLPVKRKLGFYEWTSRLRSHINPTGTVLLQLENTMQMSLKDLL

In the case of CC1=C(C)C(=O)C(CCCCC#CCCCC#CCO)=C(C)C1=O, the outcome [1] is reported as “inactive” and the outcome [2] is reported as “inactive”.

With Brc1c(NC2=NCCN2)ccc2nccnc12 the outcome [3] was “inactive”.

In the case of C[N+](C)(C)CCOC(=O)CCC(=O)OCC[N+](C)(C)C, the outcome [3] is reported as “inactive”.

For NC(N)=NC(=O)Cc1c(Cl)cccc1Cl, the outcome [3] was “inactive”, the outcome [1] was “inactive” and the outcome [2] was “inactive”.

With COCC(=O)O[C@]1(CCN(C)CCCc2nc3ccccc3[nH]2)CCc2cc(F)ccc2[C@@H]1C(C)C the outcome [3] was “inactive”.

In the case of O=C(O)CCCCCCCC(=O)O, the outcome [3] is reported as “inactive”, the outcome [1] is reported as “inactive” and the outcome [2] is reported as “inactive”.

With Cc1ccc(=O)n(-c2ccccc2)c1 the outcome [3] was “inactive”.

With Nc1ncn([C@@H]2O[C@H](CO)[C@@H](O)[C@H]2O)c(=O)n1 the Potency [4] was 15.8 µM (active), the Potency [5] was 15.8 µM (active) and the Potency [6] was 15.8 µM (active). For the same compound, the Potency [7] was 10 µM (active), the Potency [8] was 15.8 µM (active) and the Potency [9] was 15.8 µM (active). The Potency [10] was 15.8 µM (active).

With NC(=O)N1c2ccccc2C=Cc2ccccc21 the outcome [11] was “inactive”, the outcome [12] was “inactive” and the outcome [13] was “inactive”. For the same compound, the Potency [14] was “inactive”, the Potency [4] was “inactive” and the outcome [15] was “inactive”. For the same compound, the outcome [16] was “inactive”, the Potency [5] was “inactive” and the Potency [6] was “inactive”. The outcome [17] was “inactive”, the outcome [18] was “inactive” and the Potency [7] was “inactive”. The Potency [8] was “inactive”, the Potency [9] was “inactive” and the outcome [19] was “inactive”. For the same compound, the outcome [3] was “inactive”, the outcome [20] was “inactive” and the Potency [10] was “inactive”. For the same compound, the outcome [1] was “inactive”.

In the case of COc1cc2c(cc1OC)-c1cc(=Nc3c(C)cc(C)cc3C)n(C)c(=O)n1CC2, the outcome [3] is reported as “inactive”, the outcome [1] is reported as “inactive” and the outcome [2] is reported as “inactive”.

For CN(C)CCOC(=O)COc1ccc(Cl)cc1, the outcome [3] was “inactive”.

In the case of COc1ccc(CN(CCN(C)C)c2ccccn2)cc1, the outcome [11] is reported as “inactive”, the outcome [12] is reported as “inactive” and the outcome [13] is reported as “inactive”. For the same compound, the Potency [14] was “inactive”, the Potency [4] was “inactive” and the outcome [15] was “inactive”. The outcome [16] was “inactive”, the Potency [5] was “inactive” and the Potency [6] was “inactive”. The outcome [17] was “inactive”, the outcome [18] was “inactive” and the Potency [7] was “inactive”. For the same compound, the Potency [9] was “inactive”, the outcome [19] was “inactive” and the outcome [20] was “inactive”. The Potency [10] was “inactive” and the outcome [1] was “inactive”.

With CC(=O)Oc1cc(C(C)C)c(OCCN(C)C)cc1C the outcome [3] was “inactive”.

In the case of C[n+]1cc2c3c(ccc2c2ccc4cc5c(cc4c21)OCO5)OCO3, the outcome [3] is reported as “inactive”.

For CN=C(NC#N)NCCSCc1nc[nH]c1C, the outcome [11] was “inactive”, the outcome [12] was “inactive” and the outcome [13] was “inactive”. For the same compound, the Potency [14] was “inactive”, the Potency [4] was “inactive” and the outcome [15] was “inactive”. For the same compound, the outcome [16] was “inactive”, the Potency [5] was “inactive” and the Potency [6] was “inactive”. The outcome [17] was “inactive”, the outcome [18] was “inactive” and the Potency [7] was “inactive”. For the same compound, the Potency [8] was “inactive”, the Potency [9] was “inactive” and the outcome [19] was “inactive”. For the same compound, the outcome [20] was “inactive” and the Potency [10] was “inactive”.

With CCCCOCCOCCOCc1cc2c(cc1CCC)OCO2 the outcome [11] was “inactive”, the outcome [12] was “inactive” and the outcome [13] was “inactive”. The Potency [14] was “inactive”, the Potency [4] was “inactive” and the outcome [15] was “inactive”. For the same compound, the outcome [16] was “inactive”, the Potency [5] was “inactive” and the Potency [6] was “inactive”. For the same compound, the outcome [17] was “inactive”, the outcome [18] was “inactive” and the Potency [7] was “inactive”. For the same compound, the Potency [8] was “inactive”, the Potency [9] was “inactive” and the outcome [19] was “inactive”. For the same compound, the outcome [20] was “inactive” and the Potency [10] was “inactive”.

With CN(C)CCN(Cc1cccs1)c1ccccn1 the outcome [3] was “inactive”.

In the case of CCn1nc(C(=O)O)c(=O)c2cc3c(cc21)OCO3, the outcome [3] is reported as “inactive”, the outcome [1] is reported as “inactive” and the outcome [2] is reported as “inactive”.

With O=c1[nH]c(=O)n([C@H]2C[C@H](O)[C@@H](CO)O2)cc1Br the outcome [11] was “inactive”, the outcome [12] was “inactive” and the outcome [13] was “inactive”. The Potency [14] was “inactive”, the Potency [4] was “inactive” and the outcome [15] was “inactive”. For the same compound, the outcome [16] was “inactive”, the Potency [5] was “inactive” and the Potency [6] was “inactive”. The outcome [17] was “inactive”, the outcome [18] was “inactive” and the Potency [7] was “inactive”. For the same compound, the Potency [8] was “inactive”, the Potency [9] was “inactive” and the outcome [19] was “inactive”. The outcome [20] was “inactive”, the Potency [10] was “inactive” and the outcome [1] was “inactive”.

For Nc1nc(N)c2nc(-c3ccccc3)c(N)nc2n1, the outcome [11] was “inactive”, the outcome [12] was “inactive” and the outcome [13] was “inactive”. The Potency [14] was “inactive”, the Potency [4] was “inactive” and the outcome [16] was “inactive”. For the same compound, the Potency [6] was “inactive”, the outcome [17] was “inactive” and the outcome [18] was “inactive”. For the same compound, the Potency [7] was “inactive”, the Potency [9] was “inactive” and the outcome [19] was “inactive”. The outcome [20] was “inactive”.

With CN(C)C(=O)Oc1ccc[n+](C)c1 the outcome [3] was “inactive”.

For NC(=Nc1ccccc1)Nc1ccccc1, the outcome [11] was “inactive”, the outcome [12] was “inactive” and the outcome [13] was “inactive”. The Potency [14] was “inactive”, the Potency [4] was “inactive” and the outcome [15] was “inactive”. The outcome [16] was “inactive”, the Potency [5] was “inactive” and the Potency [6] was “inactive”. For the same compound, the outcome [17] was “inactive”, the outcome [18] was “inactive” and the Potency [7] was “inactive”. The Potency [8] was “inactive”, the Potency [9] was “inactive” and the outcome [19] was “inactive”. The outcome [20] was “inactive” and the Potency [10] was “inactive”.

With CCN1CCc2nc(N)oc2CC1 the outcome [3] was “inactive”.

In the case of CCC(=O)c1ccc2c(c1)N(CCCN(C)C)c1ccccc1S2, the outcome [3] is reported as “inactive”.

In the case of O=C(O)CN(CCOCCOCCN(CC(=O)O)CC(=O)O)CC(=O)O, the outcome [3] is reported as “inactive”.

For CCCCNc1ccc(C(=O)OCCN(C)C)cc1, the outcome [3] was “inactive”, the outcome [1] was “inactive” and the outcome [2] was “inactive”.

In the case of c1cnc(N2CCN(Cc3ccc4c(c3)OCO4)CC2)nc1, the outcome [3] is reported as “inactive”.

For CCN(CC)CCOCCOC(=O)C1(c2ccccc2)CCCC1, the outcome [1] was “inactive” and the outcome [2] was “inactive”.
